TrxR1 inh: blocks rat thioredoxin reductase 1. O89049. recombinant rTrxR1, NADPH fluorescence consumption, selenite substrate. Potency, µM (series often up to 114 µM), actives largely listed as inhibitors. 1% of 390,000 active. AID 588453; further: nearly all actives have a fitted effect of over 65% in size
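Rat TrxR1 (90 nM in the dispensed reagent) was pre-reduced with 400 uM NADPH for 5 min at room temperature, then incubated with compound for 15 min. After 400 uM selenite was added, NADPH fluorescence (Ex 340/Em 450 nm) was followed for 8 min.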
GLP-1R inv ag: acts as inverse agonist at human GLP-1 receptor | P43220 | HEK293 GLP-1R CRE-luciferase, luminescence, 24 h; GLP-1R form is constitutively active | Potency, µM (series often up to 38.3 µM), usual class: inhibitors | 1.6% of 410,000 active; further: nearly all actives have a fitted effect of over 55% in size
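Inverse agonism was detected as reduced cAMP-driven luciferase luminescence after 24 h compound treatment. The cells were HEK293 clones expressing constitutively active human GLP-1R with the reporter. Reporter-only and GPR119 cell lines served as counterscreen controls.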
GLP-1R agonist: activates the human GLP-1 receptor. 0.007% of 380,000 active. HEK293 GLP-1R CRE-luciferase, luminescence, 4-6 h; cells express a hypersensitive GLP-1R form. Potency, µM (titrated, usually from 45.6 µM), most hits filed as activators. P43220
HEK293 tox: cytotoxicity counter-screen for GLP-1 receptor inverse agonists; HEK293 cAMP-luciferase reporter cells, luminescence, 24 h; Potency, µM (series often up to 38.3 µM), usual class: inhibitors; 0.13% of 410,000 active;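 further: loss of luciferase light is scored as toxicity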
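MLSMR compounds, 24 hr on cells at 37 deg C/5% CO2; luminescence after luciferase reagent (12 min RT). Inhibition counted as the undesired cytotoxic outcome.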
TrxR1 substrate: substrates of rat thioredoxin reductase 1; O89049; purified TrxR1 substrate turnover, NADPH consumption readout; Potency, µM (highest dose often 114 µM); 0.01% of 390,000 active; AID 588456; further: nearly all actives have a fitted effect of over 50% in size
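Rat TrxR1, dispensed at 90 nM, was prereduced with 400 uM NADPH (final) for 5 min at ~22 deg C, then incubated with compound 15 min before 400 uM selenite. A first-read NADPH fluorescence drop versus no-compound background flagged substrates.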
mIDH1 inhibitor: inhibitors of human mutant IDH1 R132H; 0.093% of 390,000 active; Potency, µM (series often up to 76.6 µM), hits mostly inhibitors; AID 602179; IDH1-R132H enzyme, NADPH consumption, diaphorase/resazurin fluorescence; O75874; further: nearly all actives have a fitted effect of over 65% in size
Target sequence (O75874 whole entry R132H, stated change not applied): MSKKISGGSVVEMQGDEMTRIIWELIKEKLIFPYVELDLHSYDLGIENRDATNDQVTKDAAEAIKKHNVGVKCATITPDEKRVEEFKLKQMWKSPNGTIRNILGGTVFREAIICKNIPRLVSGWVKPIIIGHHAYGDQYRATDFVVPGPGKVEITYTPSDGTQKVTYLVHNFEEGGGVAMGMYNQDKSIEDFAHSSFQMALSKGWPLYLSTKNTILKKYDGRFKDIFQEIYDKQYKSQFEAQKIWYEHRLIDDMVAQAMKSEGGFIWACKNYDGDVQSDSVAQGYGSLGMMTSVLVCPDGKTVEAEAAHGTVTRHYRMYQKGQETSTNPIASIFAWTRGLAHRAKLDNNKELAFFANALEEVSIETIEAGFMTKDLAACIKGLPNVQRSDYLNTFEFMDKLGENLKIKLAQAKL
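IDH1-R132H (0.5 ug/mL dispensed) in pH 7.5 Tris buffer was preincubated 30 min with compound, then given a substrate mix of 0.016 mM NADPH and 2 mM alpha-KG for 80 min at room temperature; remaining NADPH was read by diaphorase/resazurin fluorescence.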
Large screens that a line does not name were inactive. Hits are enriched below; roughly 2.7% of the tested compounds scored in any of these assays. The call rests on the fitted dose curve; in most records, active means well fitted curve in the direction sought with a large enough effect; inconclusive means small, poorly fitted or top-dose-only effect, or another doubt; inactive means no such curve, though single readings can be large; an effect the other way counts as inactive or inconclusive.

Cc1ccccc1C(=O)Oc1cccc(Nc2ncnc3ccccc23)c1	GLP-1R inv ag 11µM
O=C1NC(=O)N(Cc2ccc(F)cc2)C(=O)/C1=C/c1cccs1	TrxR1 inh 17.8µM
O=C(Cn1c(=O)oc2cc(S(=O)(=O)N3CCCCCC3)ccc21)NCc1ccccc1Cl	GLP-1R inv ag inconclusive (no result: GLP-1R agonist)
CNCC(O)c1cccc(OC(=O)c2ccccc2C)c1 (stereo not drawn)	none
Cn1c(O)c(/C=N/Nc2ccccc2)c(=O)n(C)c1=O	GLP-1R inv ag 10µM, HEK293 tox inconclusive
CN(CC(=O)Nc1cccc(S(=O)(=O)N2CCOCC2)c1)CC(=O)Nc1ccc(Cl)c(C(F)(F)F)c1	GLP-1R inv ag inconclusive, HEK293 tox inconclusive
CN(C)C(=O)O/N=C(\N)COc1ccc(C(C)(C)C)cc1	GLP-1R inv ag inconclusive, HEK293 tox 3.2µM
CCN1C(=O)/C(=C/c2ccc3c(c2)CCN3CCCCl)C(=O)NC1=S	TrxR1 inh 28.2µM
O=C1NC(=O)N(Cc2ccc(F)cc2)C(=O)/C1=C\c1ccoc1	none
O=C1NC(=O)C(=Cc2c(Cl)cccc2Cl)C(=O)N1	TrxR1 inh 13µM
c1ccc(Nc2c3c(nc4ccccc24)CCC3)cc1	GLP-1R inv ag 11µM, HEK293 tox inconclusive
O=C1NC(=O)N(Cc2ccccc2)C(=O)/C1=C/c1cnc(-c2ccccc2)nc1	TrxR1 inh 6.31µM
O=C(Nc1ccc(Cl)c(C(F)(F)F)c1)c1ccc2c(c1)CCN2S(=O)(=O)c1ccccc1	GLP-1R inv ag 5.01µM (no result: GLP-1R agonist)
O=C(Nc1ccc2nc(SCC(=O)N3CCOCC3)sc2c1)c1ccc(Cl)cc1	none (no result: GLP-1R agonist)
CCc1ccc(N2C(=O)NC(=O)/C(=C\c3cccn3CCOc3ccc(C(C)C)cc3)C2=O)cc1	GLP-1R inv ag inconclusive
O=C(N/N=C/c1c(O)n(Cc2ccc(F)cc2)c(=O)[nH]c1=O)c1ccccc1	none
COc1cc2nc(Nc3cccc(F)c3)nc(N)c2cc1OC	GLP-1R inv ag 10µM, HEK293 tox inconclusive
Cc1ccc(OCC(=O)N2CCN(C3CCC(c4ccccc4)CC3)CC2)cc1 (stereo not drawn)	GLP-1R inv ag 11µM
O=C1NC(=O)N(Cc2ccccc2Cl)C(=O)/C1=C/c1cccs1	TrxR1 inh inconclusive
O=[N+]([O-])/C=C/c1ccc2c(c1)OCO2	TrxR1 inh 10µM (no result: GLP-1R inv ag, GLP-1R agonist, HEK293 tox, mIDH1 inhibitor)
CCCCN1CCC(O)(c2ccccc2)C(C(=O)c2ccccc2)C1 (stereo not drawn)	TrxR1 inh inconclusive
COc1ccc(-c2sc3cc(OC)c(OC)cc3c2-c2ccc(O)cc2)cc1	GLP-1R inv ag inconclusive, HEK293 tox inconclusive
CCNc1cc(N2CCN(C)CC2)ccc1[N+](=O)[O-]	HEK293 tox inconclusive
CCN1CCN(c2ncc(C(=O)Nc3cc(Cl)ccc3OC)c3ccccc23)CC1	GLP-1R inv ag 1.8µM, HEK293 tox inconclusive
CN1C(=O)C(=Cc2ccccc2OCc2ccc(Cl)cc2)C(=O)N(C)C1=O	none
COc1ccc(N2C(=O)NC(=O)/C(=C/c3cccc(OC(=O)c4cccs4)c3)C2=O)cc1Cl	TrxR1 inh 10µM
O=C(O)CCC(=O)NCCC1=c2ccccc2=N/C1=C\c1c(O)n(Cc2ccc(F)cc2)c(=S)[nH]c1=O	TrxR1 inh 35.5µM, GLP-1R inv ag inconclusive
CCCc1cc(=O)oc2c3c(cc(OCC(=O)N4CCC[C@H]4C(=O)O)c12)OC(C)(C)CC3	TrxR1 inh inconclusive
CN(C)c1c([N+](=O)[O-])cc(N2C(=O)C=CC2=O)cc1[N+](=O)[O-]	TrxR1 inh 2.82µM
CCOC(=O)c1cccc(NC(=O)c2cnc(N3CCCCC3)c3ccccc23)c1	GLP-1R inv ag inconclusive (no result: GLP-1R agonist)
CCCCCCCCCCCCCCCCn1cc[n+](C)c1	GLP-1R inv ag 7.1µM, HEK293 tox inconclusive
